Inconclusive results are not listed. Values without a mark were called inactive. Activity calls are given as the source filed them. Calls follow the shape of the dose curve; as a rule, active = well fitted cell-killing curve with a large enough effect; inconclusive = small, poorly fitted or top-dose-only effect, or effect the other way; inactive = no such curve, though single readings can be large or run the other way.
system: PA-1; test: Confirmatory qHTS for gynecologic anti-cancer compounds from libraries of approved drugs and bioactive compounds; settings: gynecologic cancer cell panel viability, ATPlite luminescence, 48 h; series mostly up to 57.6 µM; activity change, negative = viability loss: at the top concentration; also: nearly all actives have a fitted effect of over 55% in size
Excerpt: National Center for Advancing Translational Sciences [NCATS] Assay Overview: Chemotherapeutic drug responses vary from cancer to cancer and from patient to patient. These variations could be caused by a number of factors including patient genomic background, tumor mutations, tumor heterogeneity, and aspects of drug treatment. Chemotherapeutic drug resistance is also a common issue and can lead to ineffective treatment and patient death. Here we have profiled the cell killing effects of thousands of compounds to characterize the responses in three gynecological cancers, identify cancer-selective compounds, and understand the diversity of responses to these compounds from pan-cancer suppressors to single cell line selective compounds. In this assay, we screened a 7,914 compound drug library that included approved drug and bioactive compounds in six ovarian, three cervical, and two placental cancer cell lines using the ATPlite assay for cell viability. ATPlite is a luminescence based assay reliant on the conversion of a luciferase substrate to light in the presence of ATP. As a cytotoxic compound will suppress growth and decrease the number of cells, the concentration of ATP will decrease, and less light signal will be detected in the well. Hits were selected from the primary screen for follow-up confirmation. For the confirmation screens, the ovarian cancer cell lines included CAOV-3, SK-OV-3, SW 626, ES-2, PA-1, and TOV-21G. The cervical cancer cell lines included HeLa, Ca Ski, and C-33 A. The placental cancer cell lines included JEG-3 and JAR. HEK 293T cells were used as the control cell line to determine the selectivity index. The ATPlite assay was used to determine the IC50 values.
Assay Protocol Summary: 1,000 cells in 4 uL of media were dispensed into white, solid bottom 1536-well plates using a Multidrop Combi (Thermo Scientific). The Assay plates were incubated for 16 hours at 37 C with 5% CO2 in assay plates, followed by the addition of 23 nL of DMSO or drug dissolved in DMSO. . Each compound was assayed in 11 concentrations (1:3 dilution) from 57.5 uM to 0.977 nM, using the automated Wako 1536 Pin Tool workstation and incubated at 37 C with 5% CO2 48 hours. 4 uL of ATPlite, the ATP monitoring reagent, was then added to the each well of the assay plates using the Multidrop Combi reagent dispenser followed by incubation for 15 minutes at room temperature. The resulting luminescence was measured using the ViewLux plate reader.
% is scaled to controls: 0 for no effect and ±100 for the full control effect; potency is read from the fitted curve at half-maximal effect.

SMILES	activity change, negative = viability loss	Potency
COc1cc(F)c(F)c(Nc2ccc(I)cc2F)c1NS(=O)(=O)C1(CC(O)CO)CC1 (stereo not given)	-22.7%	–
CC(C)Oc1ccc(C(=O)NC(CNC(=O)CN(C)C)Cc2ccc(-c3cn4cccc(C(C)O)c4n3)cc2)cc1Cl (stereo not given)	–	0.243 µM (active)
Nc1nccc(Oc2ccc(NC(=O)c3c[nH]cc(-c4ccc(F)cc4)c3=O)cc2F)c1Cl	–	3.06 µM (active)
NC(=O)c1ccc2nc(-c3ccc(Oc4ccc(Cl)cc4)cc3)[nH]c2c1	–	6.85 µM (active)
COc1cc2nccc(Oc3ccc(NC(=O)Nc4cc(C)on4)c(Cl)c3)c2cc1OC	–	5.44 µM (active)
CCCS(=O)c1ccc2nc(NC(=O)OC)[nH]c2c1 (stereo not given)	–	34.3 µM (active)
CCC(=O)N1CCN(c2ccc(-n3c(=O)ccc4cnc5ccc(-c6cnc7ccccc7c6)cc5c43)cc2C(F)(F)F)CC1	–	0.627 µM (active)
CCOc1cc2ncc(C#N)c(Nc3ccc(F)c(Cl)c3)c2cc1NC(=O)/C=C/CN(C)C	–	17.2 µM (active)
N=C(N)c1ccc(OCCCCCOc2ccc(C(=N)N)cc2)cc1	–	4.32 µM (active)
NS(=O)(=O)OC[C@@H]1C[C@@H](n2ccc3c(N[C@H]4CCc5ccccc54)ncnc32)C[C@@H]1O	–	0.685 µM (active)
C=CC(=O)Nc1cccc(Oc2nc(Nc3ccc(N4CCN(C)CC4)cc3)ncc2Cl)c1	–	7.69 µM (active)
Cc1cc(C2CCCCC2)n(O)c(=O)c1	–	3.53 µM (active)
O=C(Nc1cn[nH]c1-c1nc2ccc(CN3CCOCC3)cc2[nH]1)NC1CC1	–	3.85 µM (active)
COc1ccc(OC)c(-c2nnc3ccc(-c4ccc(OC)c(O[C@@H]5CCOC5)c4)nn23)c1	–	5.44 µM (active)
CNC(=O)c1nn(C)c2c1C(C)(C)Cc1cnc(Nc3ccc(N4CCN(C)CC4)cc3)nc1-2	–	0.769 µM (active)
Cc1[nH]c2ccccc2c1CCNCc1ccc(/C=C/C(=O)NO)cc1	–	0.122 µM (active)
COc1cc(N2CCC(N3CCN(C)CC3)CC2)ccc1Nc1ncnc(Nc2ccccc2S(=O)(=O)C(C)C)n1	–	9.68 µM (active)
Oc1cn2c(n1)Nc1ccc(Cl)c(Cl)c1C2	5.17% [at 19.5 µM]	–
CC[C@@]1(O)C(=O)OCc2c1cc1n(c2=O)Cc2c-1nc1ccccc1c2/C=N/OC(C)(C)C	–	0.0273 µM (active)
CC(C)Nc1cc(-c2c[nH]c(C(=O)N[C@H](CO)c3cccc(Cl)c3)c2)c(Cl)cn1	–	6.11 µM (active)

SMILES	activity change, negative = viability loss	Potency
Cc1ccc(C(N)=O)cc1Nc1nccc(-c2cn(C(C)C)c3cnccc23)n1	–	1.37 µM (active)
Cc1cc(Nc2cc(N3CCN(C)CC3)nc(/C=C/c3ccccc3)n2)n[nH]1	–	3.85 µM (active)
CNC1CCC(N(Cc2cccc(-c3ccncc3)c2)C(=O)c2sc3ccccc3c2Cl)CC1 (stereo not given)	–	24.3 µM (active)
CCCC(Nc1nc(-c2ccc(NC(=O)NCC)c(OC)c2)ncc1C)c1cccnc1 (stereo not given)	–	0.137 µM (active)
CC(C)C[C@H](NC(=O)[C@@H](NC(=O)c1cccc(-c2ccccc2)n1)[C@@H](C)O)B(O)O	–	0.0385 µM (active)
CNc1nccc(-c2cccnc2Oc2cc(C(=O)Nc3cccc(C(F)(F)F)c3)ccc2C)n1	–	17.2 µM (active)
CN1CCCC(n2nc(Cc3ccc(Cl)cc3)c3ccccc3c2=O)CC1 (stereo not given)	–	27.3 µM (active)
O=C1Cc2cc(CCN3CCN(c4nsc5ccccc45)CC3)c(Cl)cc2N1	–	24.3 µM (active)
COc1cccc2c1C(=O)c1c(O)c3c(c(O)c1C2=O)C[C@@](O)(C(=O)CO)C[C@@H]3O[C@H]1C[C@H](N)[C@H](O[C@@H]2CCCCO2)[C@H](C)O1	–	0.685 µM (active)
COc1ccc2c(c1OC)C(=O)O[C@@H]2[C@H]1c2c(cc3c(c2OC)OCO3)CCN1C	–	24.3 µM (active)
CN(C)C1CCN(C(=O)c2ccc(NC(=O)Nc3nc(N4CCOCC4)nc(N4CCOCC4)n3)cc2)CC1	–	1.09 µM (active)
COc1c(C)c2c(c(O)c1C/C=C(\C)CCC(=O)O)C(=O)OC2	–	2.17 µM (active)
COc1ccc(-c2cc3nccn3c(Nc3ncccc3C(N)=O)n2)cc1OC	–	6.11 µM (active)
COc1ccc(CCC(=O)c2c(O)cc(O[C@@H]3O[C@H](CO)[C@@H](O)[C@H](O)[C@H]3O[C@@H]3O[C@@H](C)[C@H](O)[C@@H](O)[C@H]3O)cc2O)cc1O	-1.3%	–
CCCCc1nc2cc(/C=C/C(=O)NO)ccc2n1CCN(CC)CC	–	0.385 µM (active)
CC(C)(C(=O)NCC(F)(F)C(F)(F)F)C(=O)NC1C(=O)Nc2ccccc2-c2ccccc21 (stereo not given)	–	9.68 µM (active)
CC1=C(CO)C(=O)O[C@@H]([C@@H](C)[C@H]2CC[C@H]3[C@@H]4C[C@H]5O[C@]56[C@@H](O)C=CC(=O)[C@]6(C)[C@H]4CC[C@]23C)C1	–	1.68 µM (active)
CCN1C[C@H](C)n2c(c(O)c3c(=O)n(Cc4ccc(F)c(Cl)c4)nc(C(=O)NC)c32)C1=O	33.3%	–
COCCOc1ccc2c(c1)ncn2-c1ccc2cccc(N3CCC(N)CC3)c2n1	–	4.85 µM (active)
CO[C@@]12[C@H](COC(N)=O)C3=C(C(=O)C(C)=C(N)C3=O)N1C[C@@H]1N[C@@H]12	12.8%	–
